These results are taken from PubChem BioAssay.

The nature of experiment [1]: resazurin metabolic signal in HepG2 cells – cell-based, resazurin fluorescence, 24 h, PK04 Diversity Set, profiling panel (AID 1172). Also: test concentration not given here. Conditions: HepG2 viability, higher = more signal.
Experiment [2] can be described thus: budding yeast growth changes without added modifier – OD600, strain BY4716, 24 h, basal condition, primary screen (AID 1173). Particulars: S. cerevisiae BY4716 growth, OD600, 24 h; higher = more signal, called active from +8 up or from −8 down.
Experiment [3] is described as follows: viability profiling in MM1S myeloma cells – cell-based, resazurin fluorescence, basal, 24 h, PK04 Diversity Set, profiling panel (AID 1174).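 Also: MM1S multiple myeloma cell line; test concentration not given here.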 Conditions: higher = more signal, called active from +8 up or from −8 down. In general terms: Alamar Blue is a resazurin reagent that responds to reducing activity.
Experiment [4] has as its target Dihydroorotate dehydrogenase (quinone), mitochondrial (Plasmodium falciparum (isolate 3D7)) (UniProt Q08210). Put plainly: inhibition of P. falciparum DHODH – biochemical, C-terminal His tag, absorbance 600 nm, primary screen (AID 1175).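 Also: recombinant parasite enzyme with a five histidine tag at its C terminus; test concentration not given here.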 Particulars: PfDHODH enzyme, DCIP absorbance 600 nm; higher = more signal, called active from +8 up or from −8 down.
Experiment [5] in a line: inhibition of PAO1 biofilm formation – strain PAO1, LB-PBS medium, absorbance 600 nm, primary screen (AID 1176). Also: test concentration not given here. Conditions: P. aeruginosa PAO1 growth/biofilm, A600, 12 h; higher = more signal.
Experiment [6] in a line: growth modulation of vineyard yeast isolate – strain RM11-1a, OD600, basal, 24 h, primary screen (AID 1177).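 Also: cultures grown under basal conditions with no added stressor; test concentration not given here.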 Conditions: S. cerevisiae RM11-1a growth, OD600, 24 h; higher = more signal, called active from +8 up or from −8 down.
Experiment [7] is described as follows: growth of efflux-deficient E. coli DRC39 – strain DRC39, OD650, 24 h, E. coli filamentation inducers, primary screen (AID 1178).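 Also: growth measured as culture turbidity by optical density at 650 nm; test concentration not given here.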 Particulars: E. coli DRC39 acrAB, higher = more signal, called active from +8 up or from −8 down.
Experiment [8] can be described thus: growth of efflux-deficient E. coli DRC39 – strain DRC39, OD650, 48 h, E. coli filamentation inducers, primary screen (AID 1179).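 Also: screen aims at cell division blockers that make cells filament.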 Particulars: E. coli DRC39 delta-acrAB growth, higher = more signal, called active from +8 up or from −8 down.
Experiment [9] in a line: viability profiling in RPMI8226 myeloma cells – cell-based, resazurin fluorescence, basal, 24 h, PK04 Diversity Set, profiling panel (AID 1180).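 Also: RPMI8826 multiple myeloma cell line at 5000 cells per well; test concentration not given here.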 Conditions: higher = more signal.
The target of experiment [10] is E3 ubiquitin-protein ligase XIAP (Homo sapiens) (UniProt P98170). Put plainly: small molecules binding XIAP protein – biophysical, small-molecule microarray, fluorescence 635 nm, primary screen (AID 1181).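 Also: score merges 667 nm emission and signal to noise over triplicate slides.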 Conditions: higher = more signal.
Chain of E3 ubiquitin-protein ligase XIAP (Homo sapiens) (P98170 whole entry, looked up): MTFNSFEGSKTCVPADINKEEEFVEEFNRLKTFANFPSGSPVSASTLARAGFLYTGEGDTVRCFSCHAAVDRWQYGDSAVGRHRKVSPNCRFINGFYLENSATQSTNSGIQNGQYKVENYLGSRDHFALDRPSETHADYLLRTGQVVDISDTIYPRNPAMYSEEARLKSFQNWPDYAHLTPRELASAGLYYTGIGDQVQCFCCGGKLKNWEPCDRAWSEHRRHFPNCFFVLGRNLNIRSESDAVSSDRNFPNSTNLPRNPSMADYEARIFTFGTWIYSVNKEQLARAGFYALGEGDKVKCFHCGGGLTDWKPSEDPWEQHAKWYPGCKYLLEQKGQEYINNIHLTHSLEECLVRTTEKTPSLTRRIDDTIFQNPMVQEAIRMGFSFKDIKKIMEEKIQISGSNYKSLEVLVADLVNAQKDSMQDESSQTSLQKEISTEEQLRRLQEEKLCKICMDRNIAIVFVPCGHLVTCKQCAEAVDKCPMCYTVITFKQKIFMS

Calls of active or inactive are those of the source. Unless noted, no rule for the calls is given here.

Chain of Dihydroorotate dehydrogenase (quinone), mitochondrial (Plasmodium falciparum (isolate 3D7)) (Q08210 whole entry, looked up): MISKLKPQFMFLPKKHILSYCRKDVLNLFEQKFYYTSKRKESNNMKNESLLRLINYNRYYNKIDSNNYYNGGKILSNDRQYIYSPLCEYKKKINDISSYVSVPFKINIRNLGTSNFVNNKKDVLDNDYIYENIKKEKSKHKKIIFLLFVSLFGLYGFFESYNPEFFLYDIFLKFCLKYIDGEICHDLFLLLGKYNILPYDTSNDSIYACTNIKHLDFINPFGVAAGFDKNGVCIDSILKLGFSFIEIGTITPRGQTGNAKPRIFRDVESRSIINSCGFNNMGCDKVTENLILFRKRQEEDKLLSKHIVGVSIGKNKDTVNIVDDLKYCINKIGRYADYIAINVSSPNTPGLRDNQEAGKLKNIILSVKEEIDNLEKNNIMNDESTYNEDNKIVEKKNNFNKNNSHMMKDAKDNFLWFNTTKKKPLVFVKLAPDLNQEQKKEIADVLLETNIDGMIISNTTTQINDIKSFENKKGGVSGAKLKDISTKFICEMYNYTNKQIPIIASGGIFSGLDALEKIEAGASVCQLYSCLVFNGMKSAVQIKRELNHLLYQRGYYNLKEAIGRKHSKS

On to `NC(=O)NCC#Cc1ccc2c(c1)[C@]1(C(=O)N2)[C@H](C(=O)NC[C@H](O)c2ccccc2)[C@H]2C(=O)O[C@H](c3ccccc3)[C@H](c3ccccc3)N2[C@@H]1c1ccc(OCCO)cc1`, for which the z-score in experiment [1] is 0.815; in experiment [2] it was 1.5 (inactive); in experiment [3], 0.449 (inactive); in experiment [5] it was 1.72 (inactive); in experiment [6] it was 2.91 (inactive); in [7] it was 0.615 (inactive). For the same compound, the results for the z-score in [8] and in experiment [9] were 0.541 (inactive) and 1.3, respectively. The results for the composite z-score in experiment [4] and in experiment [10] were -1.11 (inactive) and 0.11, respectively.

As to `C=C(C)c1cc2c(c(CCCCCC)n1)[Si](C(C)C)(C(C)C)OC2`, the z-score was -0.0592 in experiment [1]; 1.37 (inactive) in experiment [2]; 0.272 (inactive) in [3]; -0.735 (inactive) in [5]; 1.06 (inactive) in experiment [6]; 0.251 (inactive) in experiment [7]. The z-score in experiment [8] was 0.246 (inactive); in experiment [9], 0.16. In addition, the composite z-score was 4.59 (inactive) in experiment [4] and 0.0623 in [10].

With `O=C1O[C@@H](c2ccccc2)[C@@H](c2ccccc2)N2[C@@H](c3ccc(O)cc3)[C@]3(C(=O)Nc4ccc(C#CC5(O)CCCCCC5)cc43)[C@@H](C(=O)NC[C@H](O)c3ccccc3)[C@H]12`, the z-score is 0.677 in [1]; -0.263 (inactive) in experiment [2]; -0.418 (inactive) in [3]; 0.348 (inactive) in experiment [5]; 0.417 (inactive) in [6]; -0.839 (inactive) in experiment [7]. For the same compound, the z-score is -0.938 (inactive) in experiment [8] and -0.809 in experiment [9]. For the same compound, the figures for the composite z-score in experiment [4] and in experiment [10] were 0.409 (inactive) and -0.312, respectively.

On to `Cc1cc(C)cc(N2C(=O)CSC2c2cccc([N+](=O)[O-])c2)c1` (stereo not given), for which the z-score in [1] was -0.654; in experiment [2] it was -0.899 (inactive); in experiment [3], -1.81 (inactive); in [5], -0.242 (inactive); in experiment [6], 0.265 (inactive); in [7], 0.837 (inactive). Further, the z-score in experiment [8] was 0.384 (inactive); in [9], -0.341. In addition, the composite z-score in [4] was -1.39 (inactive); in experiment [10] it was 0.0808.

For the compound `C=C(C(=O)CC[C@@H](OC(C)=O)c1ccc(CO)o1)C(C)C`, the z-score in [1] is -0.192; in experiment [2], -0.788 (inactive); in experiment [3], 0.0874 (inactive); in experiment [5], 2.05 (inactive); in experiment [6], -0.396 (inactive); in [7], -0.351 (inactive). Also, the z-score in experiment [8] is -0.374 (inactive); in experiment [9] it was 0.0268. The composite z-score is -1.75 (inactive) in experiment [4] and 0.68 in experiment [10].

`COC(=O)[C@@]1(Cc2ccc(OC)cc2)[C@@H]2C(=CC(=O)[C@H]2CC(=O)C(=O)N(C)C)CN1C(=O)c1ccccc1`: the z-score in [1] is -1.2; in [2], 1.61 (inactive); in experiment [3] it was -2.16 (inactive); in [5] it was 2.16 (inactive); in [6], 0.625 (inactive); in [7], -0.575 (inactive). Further, the z-score was -0.798 (inactive) in experiment [8] and -3.26 in experiment [9]. For the same compound, the composite z-score in [4] was -0.626 (inactive); in experiment [10], 0.22.

`COC(=O)[C@H](Cc1ccccc1)N1CC(/C=C/C2CC2)=C[C@H]1[C@H](O)Cc1ccccc1`: the z-score in [1] was -0.57; in experiment [2], -2.67 (inactive); in experiment [3] it was -3.01 (inactive); in experiment [5] it was 0.188 (inactive); in experiment [6], -0.55 (inactive); in experiment [7], -0.0993 (inactive). In addition, the z-score in experiment [8] is -0.0274 (inactive); in experiment [9], -2.71. For the same compound, the composite z-score in experiment [4] was -0.258 (inactive); in [10] it was -0.102.

Turning to `C=C(CCCC)/C(=C/C[C@@H](OC(=O)c1ccncc1)c1ccccc1OCCO)c1cnc2ccccc2c1`, the z-score in experiment [1] was -0.846; in experiment [2], -2.19 (inactive); in experiment [3], -1.09 (inactive); in experiment [5], 1.07 (inactive); in experiment [6], -0.592 (inactive); in [7] it was -0.334 (inactive). Further, the z-score in experiment [8] was -0.514 (inactive); in [9], 0.133. The composite z-score was -3.38 (inactive) in [4] and -0.0599 in [10].

`O=C1N(Cc2ccccc2)c2ccccc2[C@@H]2OC(c3ccc(OCCCO)cc3)=N[C@]12Cc1ccccc1`: the z-score in experiment [1] was -0.408; in [2] it was -0.87 (inactive); in experiment [3], -3.68 (inactive); in experiment [5], 1.25 (inactive); in experiment [6] it was 2.06 (inactive); in [7] it was 1.29 (inactive). The z-score in experiment [8] was 0.259 (inactive); in [9] it was -2.78. Besides, the composite z-score is 1.07 (inactive) in experiment [4] and -0.0749 in [10].

As for `C[C@H]1NC(=O)[C@@]23C(=O)N[C@@H](Cc4ccccc4)C2[C@H](C)[C@@]2(C)O[C@H]2C3/C=C/C/C=C\CNC(=O)[C@H](Cc2ccccc2)NC1=O` (stereo not given in full), the z-score in [1] was -0.466; in experiment [2], 0.303 (inactive); in experiment [3], -0.0253 (inactive); in experiment [5], 1.24 (inactive); in experiment [6], 1.31 (inactive); in experiment [7] it was 0.513 (inactive). Besides, the z-score in experiment [8] is 0.32 (inactive); in experiment [9] it was 0.0583. Further, the composite z-score in experiment [4] is 0.226 (inactive); in experiment [10], 0.104.

For the compound `CC(=O)NCCCC[C@@H]1NC(=O)[C@@H]2C[C@H](C(=O)NCCCC[N+](C)(C)C)[C@H](c3ccc(O)cc3)N2C1=O`, the z-score in experiment [1] is -0.294; in experiment [2], -0.0108 (inactive); in [3], -1.23 (inactive); in experiment [5], 2.35 (inactive); in experiment [6], 0.55 (inactive); in experiment [7], -0.0376 (inactive). Further, the z-score in [8] was -1.1 (inactive); in [9] it was -1.2. Moreover, the composite z-score in experiment [4] was -30.7 (active); in experiment [10], -0.168.

Regarding `COc1cc(OC)c(C(O)C2C=CC3C(=O)N(C)C(=O)C3N2NC(=O)OC(C)(C)C)cc1Br` (stereo not given), the z-score in experiment [1] is -1.88; in experiment [2], -5.3 (inactive); in experiment [3], -0.652 (inactive); in experiment [5], 0.683 (inactive); in experiment [6], 1.18 (inactive); in experiment [7], -0.143 (inactive). In addition, the z-score in [8] was -0.376 (inactive); in [9], -0.34. The values for the composite z-score in experiment [4] and in experiment [10] were 0.985 (inactive) and 0.677, respectively.
